Vaccinia stage: blocks a specific stage of Vaccinia orthopoxvirus infection. hit rate 0.01% among 89,000. AID 1053133. Vaccinia-infected cells, mCherry/Venus stage reporter fluorescence; active compounds read low. activity change (mCherry), % (concentration not given with the values); in the data active means activity change below about -37%, passing the limit was not always enough; tested in A549 cells
* = called active by the depositor. The entries come from a sample that favours hits as a whole.

SMILES	Vaccinia stage
CN(C)C(=O)c1ccc(-c2ccc3c(c2)[C@H]2[C@H](CCN2Cc2ccc4c(c2)OCO4)[C@@H](CO)N3)cc1	-22
C[C@@H]1CN([C@@H](C)CO)C(=O)c2cccc(NS(C)(=O)=O)c2O[C@H]1CN(C)Cc1ccc(C(F)(F)F)cc1	-8
C[C@@H]1CN([C@@H](C)CO)S(=O)(=O)c2ccc(C#C[C@@H](C)O)cc2O[C@@H]1CN(C)C(=O)C1CC1	11
COc1ccc(NC(=O)N2CCCCN3[C@H](CO)[C@@H](c4ccc(C#CCC(C)C)cc4)[C@@H]3C2)cc1	-8
CCCNC(=O)[C@H]1[C@H](CO)[C@H]2Cn3c(ccc(-c4ccccc4)c3=O)[C@@H]1N2C(=O)Nc1ccccc1	1
OC[C@@H]1Nc2ccc(-c3cccc(F)c3)cc2[C@@H]2[C@H]1CCN2Cc1ccc(F)cc1	-18
O=C(C[C@@H]1C=C[C@@H](NC(=O)C2CC2)[C@H](CO)O1)Nc1nccs1	2
C[C@H]1CN([C@@H](C)CO)S(=O)(=O)c2ccc(-c3cccnc3)cc2O[C@@H]1CN(C)C(=O)NC1CCCC1	0
CO[C@H]1CN(C)C(=O)c2cc(NC(=O)C3CCC3)ccc2OC[C@@H](C)N(C(=O)NC(C)C)C[C@@H]1C	4
O=C(NCC[C@@H]1CC[C@@H](NC(=O)C2CCC2)[C@@H](CO)O1)c1cc(Cl)cc(Cl)c1	8
OC[C@H]1Nc2ccc(-c3ccccc3)cc2[C@H]2[C@@H]1CCN2Cc1ccc(F)cc1	-50*
O=C(c1ccccc1)N1C[C@@H]2[C@H](c3ccccc31)[C@H](CO)N2S(=O)(=O)c1ccccc1	21
COCC(=O)N(C)C[C@H]1Oc2cc(C#Cc3ccccc3)ccc2S(=O)(=O)N([C@H](C)CO)C[C@H]1C	-30
COCC#Cc1cnc2c(c1)C(=O)N([C@H](C)CO)C[C@@H](C)[C@@H](CN(C)C(=O)c1cccc(F)c1)O2	1
CN1C(=O)c2cc(NC(=O)c3ccc(F)cc3)ccc2OC[C@H]2O[C@H](CC(=O)NC3CCC3)CC[C@@H]21	-2
C/C=C/c1ccc([C@H]2[C@H](CO)N(C(=O)C3CC3)C23CN(C(=O)NC(C)C)C3)cc1	2
O=C(Cc1ccncc1)NCC[C@H]1CC[C@H](NC(=O)C2CCCC2)[C@@H](CO)O1	1
C[C@@H]1CN([C@@H](C)CO)C(=O)c2cc(NC(=O)CCCN(C)C)ccc2O[C@H]1CN(C)S(=O)(=O)c1ccc(Cl)cc1	-1
C[C@@H]1CCCCO[C@@H](CN(C)Cc2ccc(C(=O)O)cc2)[C@H](C)CN([C@H](C)CO)C(=O)c2cc(NS(=O)(=O)c3ccc(F)cc3)ccc2O1	37

Assay outcomes (PubChem)
